We go through 26 compounds from PubChem BioAssay (Tox21).

Inconclusive results are not listed. Unmarked numbers belong to inactive results. Activity calls are given as the source filed them. The call rests on the fitted dose curve; in most records, active means well fitted curve in the direction sought with a large enough effect in the repeat runs; inconclusive means weak or mixed curves; inactive means no such curve, though single readings can be large; an effect the other way counts as inactive or inconclusive.

Experiment [1] can be described thus: qHTS RealTime-Glo MT Cell Viability Assay in HEK293 cells - 16 hour (AID 1224872). Further: top concentration of the series differs between compounds; nearly all actives have a fitted effect of over 50% in size. The method in brief: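 Homogeneous bioluminescent viability format in HEK293 cells (600 cells/well). Following 5 h at 37 C/5% CO2, 23 nL compound was pintooled; the signal was measured repeatedly during 40 h incubation.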
In general terms: Quantitative high-throughput screening tests each substance at several concentrations.

The nature of experiment [2]: qHTS RealTime-Glo MT Cell Viability Assay in HepG2 cells - 8 hour (AID 1224873). Further: nearly all actives have a fitted effect of over 55% in size. The method in brief: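 Real-time viability: cells seeded at 600 per well together with NanoLuc and cell-permeant prosubstrate, compounds added after 5 h incubation. Luminescence tracked at 0, 8, 16, 24, 32 and 40 h of exposure.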
A short description of experiment [3]: qHTS RealTime-Glo MT Cell Viability Assay in HEK293 cells - 40 hour (AID 1224874). Further: nearly all actives have a fitted effect of over 50% in size. Particulars: RealTime-Glo luminescence; max response: hits give low values. The method in brief:
(§1)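 Tox21 screen in HEK293 using RealTime-Glo MT chemistry, with cells and reagent co-dispensed. Luminescence proportional to viable cell number was captured at intervals during 40 h compound exposure at 37 C.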

A short description of experiment [4]: A CellTox Green Cytotoxicity Assay to monitor cytotoxicity in HEK293 cells - 24 hour (AID 1224875). Further: nearly all actives have a fitted effect of over 45% in size. Further: potency means the concentration at half of the fitted maximal effect. The method in brief:
(§2)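 Seeding of HEK293 cells together with cytotoxicity dye preceded a 5 h incubation at 37 C/5% CO2. Test compounds in DMSO were then added and fluorescence monitored across 40 h.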

Experiment [5] can be described thus: qHTS RealTime-Glo MT Cell Viability Assay in HepG2 cells - 32 hour (AID 1224877). Further: nearly all actives have a fitted effect of over 55% in size. The method in brief:
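Cell number in HepG2 cultures estimated from NanoLuc luminescence generated by metabolic reduction of a prosubstrate by living cells. The homogeneous, nonlytic format allowed repeated reads at 0, 8, 16, 24, 32 and 40 h of compound exposure.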

A short description of experiment [6]: qHTS RealTime-Glo MT Cell Viability Assay in HEK293 cells - 0 hour (AID 1224880). Further: top concentration of the series differs between compounds; nearly all actives have a fitted effect of over 45% in size. An outline of the steps: as §1
Experiment [7] can be described thus: A CellTox Green Cytotoxicity Assay to monitor cytotoxicity in HEK293 cells - 32 hour (AID 1224881). Further: nearly all actives have a fitted effect of over 40% in size. Further: potency means the concentration at half of the fitted maximal effect. An outline of the steps:
as §2

Experiment [8] can be described thus: A CellTox Green Cytotoxicity Assay to monitor cytotoxicity in HepG2 cells - 40 hour (AID 1224879). Further: nearly all actives have a fitted effect of over 40% in size. Further: potency means the concentration at half of the fitted maximal effect. The method in brief: (§3)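 Nonlytic assay: viable cells exclude the dye, so fluorescence scales with cell death. HepG2 at 600 cells/well, compounds added after 5 h, signal read across 40 h.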
The nature of experiment [9]: A CellTox Green Cytotoxicity Assay to monitor cytotoxicity in HepG2 cells - 16 hour (AID 1224876). Further: nearly all actives have a fitted effect of over 45% in size. Further: potency means the concentration at half of the fitted maximal effect. The method in brief: as §3
Experiment [10] is described as follows: A CellTox Green Cytotoxicity Assay to monitor cytotoxicity in HepG2 cells - 24 hour (AID 1224878). Further: nearly all actives have a fitted effect of over 45% in size. Further: potency means the concentration at half of the fitted maximal effect. The method in brief: as §3
On the % scale 0 is the no-effect control and ±100 the full control effect.

As for `CCN(CC)CCNC(=O)COc1ccc(Cl)cc1`, the Potency result in [1], in experiment [4], in experiment [5] and in experiment [7] was “inactive” each time. For the same compound, the call in experiment [2] and in experiment [6] was inactive. The max response in experiment [3] was 2.3%.

Regarding `Cc1c(N)cccc1N`, the Potency entry in experiment [1], in experiment [5], in experiment [8] and in experiment [7] was “inactive” throughout. The compound was called inactive in experiment [2]. In addition, the max response in experiment [3] is 12.2%.

`O=[N+]([O-])c1nccn1CO[C@@H](CO)[C@H](O)CO`: the Potency entry in experiment [1], in experiment [9], in experiment [5], in [10], in experiment [8] and in experiment [7] was “inactive” each time. The compound was called inactive in experiment [2] and in experiment [6]. The max response in experiment [3] was -3.33%.

For `O=C(O)[C@@H](O)[C@H](O)[C@H](O)[C@@H](O)C(=O)O`, the Potency result in experiment [1], in [9], in experiment [5], in experiment [10] and in experiment [7] was “inactive” throughout. Further, the result in experiment [2] and in experiment [6] was inactive. The max response in experiment [3] was 0.215%.

Regarding `OCCN1CCN(CCO)CC1`, the Potency result in [1], in [9], in experiment [5], in experiment [8] and in experiment [7] was “inactive” throughout. The outcome in [2] and in [6] was inactive. The max response in experiment [3] was 1.21%.

`Cc1cc(NS(=O)(=O)c2ccc(N)cc2)nc(C)n1`: the Potency entry in [1], in experiment [4], in [5] and in experiment [7] was “inactive” throughout. The outcome in experiment [2] and in experiment [6] was inactive. In experiment [3], the max response is -0.863%.

For `CCCc1c2oc(C(=O)O)cc(=O)c2cc2c(=O)cc(C(=O)O)n(CC)c12`, the Potency entry in experiment [1], in [5], in [10] and in [8] was “inactive” throughout. In addition, the result in [2] was inactive. The max response in experiment [3] is 1.42%.

For `Cc1onc(-c2ccccc2)c1C(=O)Cl`, the Potency result in [1], in experiment [4], in [5] and in [7] was “inactive” in each case. The compound was called inactive in experiment [2] and in experiment [6]. Besides, the max response in [3] is 5.64%.

For the compound `CCCCCCCCCCCCCCCCOP(=O)([O-])OCC[N+](C)(C)C`, the Potency entry in experiment [1], in experiment [4], in experiment [5] and in experiment [7] was “inactive” in each case. Moreover, the compound was classed as inactive in experiment [2] and in experiment [6].

`O=C(C(Cl)Cl)N1CCOC12CCCCC2`: the Potency result in [1], in experiment [4], in experiment [9], in [5], in experiment [10] and in experiment [7] was “inactive” throughout. Moreover, the result in [2] and in experiment [6] was inactive.

Turning to `C=CC1CO1` (centres undefined), the Potency result in [1], in experiment [4], in experiment [9], in experiment [5] and in experiment [7] was “inactive” throughout. Further, the compound was called inactive in [2] and in experiment [6].

In the case of `CCCCCOc1ccc(C2SC(=O)NC2=O)cc1OCC` (centres undefined), the Potency entry in experiment [1], in experiment [4], in experiment [5] and in [7] was “inactive” in each case. Further, the outcome in experiment [2] and in [6] was inactive.

For `CCCS(=O)c1ccc2nc(NC(=O)OC)[nH]c2c1` (centres undefined), the Potency result in experiment [1], in experiment [4], in experiment [9], in experiment [5], in [10] and in [7] was “inactive” throughout. The compound was classed as inactive in experiment [2] and in experiment [6]. In experiment [8], the Potency is 12 µM (active).

For the compound `CCCCCCCCCCCCOCCOS(=O)(=O)O`, the Potency result in experiment [1] and in experiment [5] was “inactive” each time. Moreover, the call in [2] and in experiment [6] was inactive. For the same compound, the Potency in experiment [4] is 24.5 µM (active); in experiment [9], 49 µM (active); in [10], 49 µM (active); in experiment [7], 24.5 µM (active).

As to `CCCCC(=O)O[C@]1(C(=O)CO)[C@H](C)C[C@H]2[C@@H]3CCC4=CC(=O)C=C[C@]4(C)[C@@]3(F)[C@@H](O)C[C@@]21C`, the Potency entry in experiment [1], in [4], in [9], in experiment [5], in experiment [10] and in experiment [8] was “inactive” throughout. Moreover, the Potency entry in experiment [7] is “inactive”. The compound was classed as inactive in [2] and in [6].

Turning to `O=Cc1ccc(F)c(Br)c1`, the Potency entry in experiment [1], in experiment [4], in experiment [9], in [5], in experiment [10] and in experiment [8] was “inactive” each time. In addition, the Potency entry in experiment [7] is “inactive”. Further, the outcome in [2] and in [6] was inactive.

As for `CCCC1CCC(=O)O1` (centres undefined), the Potency entry in experiment [1], in [4], in experiment [9], in experiment [5], in experiment [10] and in experiment [8] was “inactive” throughout. In addition, the Potency result in experiment [7] was “inactive”. For the same compound, the outcome in [2] and in [6] was inactive.

As for `CC1(C)O[C@@H]2C[C@H]3[C@@H]4CCC5=CC(=O)CC[C@]5(C)[C@@]4(F)[C@@H](O)C[C@]3(C)[C@]2(C(=O)CCl)O1`, the Potency result in [1], in [4], in [9], in [5], in [10] and in experiment [7] was “inactive” throughout. Besides, in experiment [2], the outcome was inactive.

For `CCOC(=O)[C@H](CCc1ccccc1)N[C@@H](C)C(=O)N1Cc2cc(OC)c(OC)cc2C[C@H]1C(=O)O`, the Potency entry in experiment [1], in experiment [4], in experiment [9], in [5], in [10] and in experiment [8] was “inactive” throughout. In experiment [7], the Potency entry is “inactive”. In addition, the result in experiment [2] was inactive.

Regarding `COc1ccc(S(=O)(=O)Nc2nnc(CC(C)C)s2)cc1`, the Potency entry in experiment [1], in experiment [4], in [9], in [5], in experiment [8] and in experiment [7] was “inactive” throughout. The call in experiment [2] and in [6] was inactive.

For `CCN(CC)C(=O)N(CC)CC`, the Potency entry in experiment [1], in experiment [4], in experiment [9], in experiment [5], in [10] and in experiment [8] was “inactive” each time. Moreover, the Potency entry in experiment [7] is “inactive”. The result in experiment [2] and in [6] was inactive.

With `C=CCCC=C`, the Potency entry in [1], in [4], in [9], in [5], in experiment [10] and in [8] was “inactive” in each case. In experiment [7], the Potency result is “inactive”. Moreover, the result in experiment [2] and in experiment [6] was inactive.

Turning to `CCCOc1ccc2c(c1)CC[C@@H]1[C@@H]2CC[C@]2(C)C(OC)CC[C@@H]12` (some centres undefined), the Potency entry in experiment [1], in [4], in experiment [9], in experiment [5], in [10] and in experiment [8] was “inactive” each time. For the same compound, in experiment [7], the Potency entry is “inactive”. Moreover, the compound was classed as inactive in [2] and in experiment [6].

For `CCc1nnc(NS(=O)(=O)c2ccc(N)cc2)s1`, the Potency entry in experiment [1], in experiment [4], in experiment [5], in experiment [10], in [8] and in experiment [7] was “inactive” throughout. The compound was called inactive in [2] and in experiment [6].

As for `CO[C@@]1(NC(=O)CSCC#N)C(=O)N2C(C(=O)O)=C(CSc3nnnn3C)CS[C@@H]21`, the Potency result in experiment [1], in experiment [4], in experiment [9], in [5], in experiment [10] and in experiment [8] was “inactive” throughout. The Potency result in experiment [7] was “inactive”. Moreover, the compound was called inactive in [2].

Take `O=C1CCN(c2ccccc2)N1`: the Potency result in experiment [1], in [4], in experiment [9], in experiment [5], in experiment [10] and in experiment [8] was “inactive” in each case. The Potency result in experiment [7] was “inactive”. Further, the compound was called inactive in [2] and in experiment [6].
